Screening results (PubChem)
An excerpt weighted towards active compounds, which were near 6.8% of everything screened.
SW480 rerep: A quantitative high throughput screen for small molecules that induce DNA re-replication in SW480 colon adenocarcinoma cells; Potency, µM (series often up to 46.1 µM), for the others: top-dose re-replication activation, actives largely listed as activators; SW480 DNA re-replication, Hoechst DNA content imaging, 48 h; 340,000 compounds, 1.8% hits; further: % of control where 0% means no effect; nearly all actives have a fitted effect of over 55% in size
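Readout is total intensity of Hoechst-stained nuclei, excited at 405 nm and collected at 500-530 nm. Compound treatment lasted 48 hr at 37 C in 5% CO2 before staining.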
KB-V1 cytotox: qHTS assay for MDR1-selective chemotherapeutics: Primary screen using the drug-selected MDR subline cells KB-V1; KB-V1 MDR cells viability, CellTiter-Glo, 72 h; Potency, µM (top dose mostly 46.1 µM), most hits filed as cytotoxic; 400,000 compounds, 3.4% hits; AID 1347076, 2019; further: on the % scale 0 is the no-effect control and ±100 the full control effect; nearly all actives have a fitted effect of over 60% in size
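Drug-selected KB-V1 cells, grown in DMEM lacking phenol red with 10% FBS, receive compound titrations; after three days at 37 degrees C, surviving cell ATP is quantified by CellTiter-Glo luminescence and responses normalized and curve-fitted.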
MCF10A rerep: A quantitative high throughput screen for small molecules that induce DNA re-replication in MCF 10a normal breast cells | MCF 10A DNA re-replication, Hoechst nuclear intensity, 48 h | Potency, µM (top dose mostly 46.1 µM), for inactives: top-dose activity, positive = re-replication, hits mostly activators | 350,000 compounds, 2.9% hits | AID 624296, 2012; further: % of control where 0% means no effect; nearly all actives have a fitted effect of over 50% in size
PINK1 expr mod: A Quantitative High throughput Screen to Identify Chemical Modulators of PINK1 Expression; Potency, µM (series often up to 76.6 µM), inactives show top-dose activation (PINK1 increase), actives largely listed as activators; 410,000 compounds, 0.2% hits; AID 624263, 2012; PINK1 immunofluorescence, high-content cytometry, 24 h; active means well fitted activation curve with a large enough effect; inconclusive means small, poorly fitted or top-dose-only effect; cell line not stated here; further: % of control where 0% means no effect; nearly all actives have a fitted effect of over 65% in size
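Stable cell line treated 24 h with compounds at 5 concentrations (CCCP controls), then fixed and immunostained for PINK1 plus nuclear and cell stains; PINK1 immunofluorescence quantified by laser-scanning microplate cytometry.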
PTAP TSG101 blk: qHTS Assay for Iinhibitors of HIV-1 Budding by Blocking the Interaction of PTAP/TSG101 | Fluorescence polarization, FITC-PTAP peptide / Tsg101 binding | Potency, µM (series often up to 115 µM), without a hit: at the highest dose activity change, negative = inhibition, actives largely listed as inhibitors | 340,000 tested, under 10 active; active means well fitted inhibition curve with a large enough effect in the main read-out, with a control signal flat, not every such curve was filed as active; inconclusive means small, poorly fitted or top-dose-only effect, or effect the other way, or a change in a side signal; inactive means no such curve, though single readings can be large or run the other way; further: % of control where 0% means no effect
Target sequence (Q99816 whole entry, looked up): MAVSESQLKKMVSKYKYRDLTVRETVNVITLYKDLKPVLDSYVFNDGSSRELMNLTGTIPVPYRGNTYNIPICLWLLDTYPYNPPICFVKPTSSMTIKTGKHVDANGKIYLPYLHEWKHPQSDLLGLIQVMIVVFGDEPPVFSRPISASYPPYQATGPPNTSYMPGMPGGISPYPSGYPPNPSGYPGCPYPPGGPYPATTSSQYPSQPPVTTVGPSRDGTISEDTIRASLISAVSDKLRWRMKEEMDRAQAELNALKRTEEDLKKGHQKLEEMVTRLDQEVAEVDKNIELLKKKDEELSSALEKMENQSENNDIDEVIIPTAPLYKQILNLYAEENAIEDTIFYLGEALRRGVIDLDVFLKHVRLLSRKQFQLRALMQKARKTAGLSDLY
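Fluorescence anisotropy tracks displacement of a FITC-tagged PTAP peptide (50 nM) from the Tsg101 binding domain (10 uM), following a 20 min room-temperature incubation at pH 7.5.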
KB-3-1 cytotox: qHTS assay for MDR1-selective chemotherapeutics: Primary screen using the parental adenocarcinoma cell KB-3-1; KB-3-1 viability, CellTiter-Glo ATP luminescence, 72 h; 400,000 compounds, 1.4% hits; Potency, µM (top dose mostly 46.1 µM), usual class: cytotoxic; further: on the % scale 0 is the no-effect control and ±100 the full control effect; nearly all actives have a fitted effect of over 60% in size
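72 h, 37 °C compound treatment of KB-3-1 parental cells; CellTiter-Glo added, 10 min, luminescence read. Data corrected against DMSO-only plates and normalized before curve fitting.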
Starred values were filed as active, the others as inactive; [ ] = remark or other dose. Unless noted, the call rests on the fitted dose curve; in most records, active means well fitted curve in the direction sought with a large enough effect; inconclusive means small, poorly fitted or top-dose-only effect, or another doubt; inactive means no such curve, though single readings can be large; an effect the other way counts as inactive or inconclusive. Potency means the concentration at half of the fitted maximal effect.

How did Cc1ccccc1CN1C(=O)c2ccccc2Sc2ccc(C(=O)NCCN3CCOCC3)cc21 do in these assays?
SW480 rerep: inconclusive; KB-V1 cytotox: inactive; MCF10A rerep: 7%; PINK1 expr mod: 1%; PTAP TSG101 blk: -6%; KB-3-1 cytotox: inactive

How did CCOc1cccc(-c2nnc3sc(-c4cc(OC)c(OC)c(OC)c4)nn23)c1 do in these assays?
SW480 rerep: inconclusive; KB-V1 cytotox: 8.2µM*; MCF10A rerep: inconclusive; PINK1 expr mod: 3%; PTAP TSG101 blk: -1%; KB-3-1 cytotox: inconclusive

How did CC(=O)Nc1ccc(OC(=O)c2ccccc2OC(C)=O)cc1 do in these assays?
SW480 rerep: 2%; MCF10A rerep: 5%

Results for O=C(CCCN1C(=O)/C(=C/c2ccc(F)cc2)SC1=S)NCCCn1ccnc1 ?
SW480 rerep: -14%; KB-V1 cytotox: inconclusive; MCF10A rerep: 21µM*; PINK1 expr mod: 0%; PTAP TSG101 blk: -5%; KB-3-1 cytotox: inactive

How did O=S(=O)(NCCc1cn(S(=O)(=O)c2ccccc2)c2ccccc12)c1ccccc1 do in these assays?
PINK1 expr mod: -1%

Results for O=C(CSc1nnc(Cn2nnc3ccccc32)o1)Nc1ccc(Cl)cc1 ?
SW480 rerep: 0%; KB-V1 cytotox: inactive; MCF10A rerep: -2%; PINK1 expr mod: -1%; PTAP TSG101 blk: -4%; KB-3-1 cytotox: inactive

What do the screens show for `Oc1ccccc1/C=N/NC(=S)NC1CC2CC1C1C=CCC21` (stereo unspecified)?
SW480 rerep: inconclusive; KB-V1 cytotox: 21µM*; MCF10A rerep: 21µM*; PINK1 expr mod: inconclusive; PTAP TSG101 blk: 2%; KB-3-1 cytotox: inconclusive

How did Cc1ccc(NC(=O)CCCCCCCCCCC2COCCO2)c(C)c1 (stereo unspecified) do in these assays?
SW480 rerep: inconclusive; KB-V1 cytotox: 18µM*; MCF10A rerep: -48%; PINK1 expr mod: 10%; PTAP TSG101 blk: 0%; KB-3-1 cytotox: inactive

What do the screens show for `Cc1ccc(C(=O)N/N=C\c2ccc(Br)o2)o1`?
SW480 rerep: -1%; KB-V1 cytotox: inactive; MCF10A rerep: 2%; PTAP TSG101 blk: -6%; KB-3-1 cytotox: inactive

Results for CCc1ccc(C2=NNC(=Nc3cccc(S(=O)(=O)N(C)C)c3)SC2)cc1 ?
SW480 rerep: 21µM*; KB-V1 cytotox: inconclusive; MCF10A rerep: inconclusive; PINK1 expr mod: inconclusive; PTAP TSG101 blk: 0%; KB-3-1 cytotox: inconclusive

How did N#C/C(=C\c1cccc(Oc2ccc(C(F)(F)F)cc2[N+](=O)[O-])c1)c1nc2ccccc2[nH]1 do in these assays?
SW480 rerep: 4%; KB-V1 cytotox: inactive; MCF10A rerep: 18µM*; PINK1 expr mod: 2%; PTAP TSG101 blk: 0%; KB-3-1 cytotox: inactive

What do the screens show for `NC(=O)c1ccsc1NC(=O)COc1ccccc1`?
SW480 rerep: -7%; KB-V1 cytotox: 13µM*; MCF10A rerep: 2%; PINK1 expr mod: 2%[38.3 µM]; PTAP TSG101 blk: -6%; KB-3-1 cytotox: inactive

What do the screens show for `Cc1cc(NCc2ccccn2)n2ncc(-c3ccccc3)c2n1`?
SW480 rerep: 0.82µM*; KB-V1 cytotox: inconclusive; MCF10A rerep: 12%; PINK1 expr mod: 2%; PTAP TSG101 blk: -8%; KB-3-1 cytotox: inactive

How did Cc1ccc(-c2nn(CC(=O)NC3CCCC3)c3c2cnc2ccc(F)cc23)cc1C do in these assays?
KB-V1 cytotox: inactive; PINK1 expr mod: 2%; KB-3-1 cytotox: inactive

Results for CCCC(=O)NC(c1ccc(C(C)C)cc1)c1ccc2cccnc2c1O (stereo unspecified) ?
SW480 rerep: 1.3µM*; KB-V1 cytotox: inconclusive; MCF10A rerep: inconclusive; PINK1 expr mod: 15%; PTAP TSG101 blk: -2%; KB-3-1 cytotox: 5.2µM*

How did Cc1ccc(-n2[nH]c(C)c(/C=N/n3c(C)nc4ccccc4c3=O)c2=O)cc1 do in these assays?
SW480 rerep: inconclusive; KB-V1 cytotox: inconclusive; MCF10A rerep: 4.6µM*; PINK1 expr mod: inconclusive; PTAP TSG101 blk: -12%; KB-3-1 cytotox: inactive

What do the screens show for `C/C(=N\NC(=O)COc1ccc(C(C)(C)C)cc1)c1ccc(N2CCOCC2)cc1`?
SW480 rerep: -81%; KB-V1 cytotox: inactive; MCF10A rerep: 9.2µM*; PINK1 expr mod: 4%; PTAP TSG101 blk: 4%; KB-3-1 cytotox: inactive

How did CC12CCC(C(=O)Nc3cccc(NC(=O)C45CCC(C)(C(=O)O4)C5(C)C)n3)(OC1=O)C2(C)C do in these assays?
SW480 rerep: 0%; KB-V1 cytotox: inactive; MCF10A rerep: -2%; PINK1 expr mod: 0%; PTAP TSG101 blk: -7%; KB-3-1 cytotox: inactive

How did Cc1ccc2onc(CNC(=O)NCc3ccccc3)c2c1 do in these assays?
KB-V1 cytotox: inactive; PINK1 expr mod: -2%; KB-3-1 cytotox: inactive

Results for COc1ccc(NC(=O)N(C(C)C)C2CCN(C(C)=O)CC2)c(OC)c1 ?
PINK1 expr mod: 0%

What do the screens show for `CCN(CC)S(=O)(=O)c1cccc(C(=O)N/N=C/c2ccc([N+](=O)[O-])o2)c1`?
SW480 rerep: 21µM*; KB-V1 cytotox: inconclusive; MCF10A rerep: inconclusive; PINK1 expr mod: 4%; PTAP TSG101 blk: -1%; KB-3-1 cytotox: inactive

What do the screens show for `COc1ccccc1C1N=C(Nc2nc3ccccc3o2)NC2=C1C(=O)CC(C)(C)C2` (stereo unspecified)?
KB-V1 cytotox: inconclusive; PINK1 expr mod: 3%; KB-3-1 cytotox: inactive

Results for O=C(NN1CCCCC1)c1cccc(COc2ccc(Cl)cc2)c1 ?
SW480 rerep: -5%; KB-V1 cytotox: 15µM*; MCF10A rerep: 12%; PINK1 expr mod: 0%; PTAP TSG101 blk: -2%; KB-3-1 cytotox: inactive

What do the screens show for `CNS(=O)(=O)c1cccc(C(=O)OCC(=O)c2c(N)n(C)c(=O)n(C)c2=O)c1`?
SW480 rerep: 5%; KB-V1 cytotox: inactive; MCF10A rerep: 0%; PINK1 expr mod: 5%; PTAP TSG101 blk: -4%; KB-3-1 cytotox: inactive

Results for COc1ccc(NC(C)C(=O)N/N=C/c2c(O)ccc3ccccc23)cc1 (stereo unspecified) ?
SW480 rerep: 3.7µM*; KB-V1 cytotox: inconclusive; MCF10A rerep: inconclusive; PINK1 expr mod: 9%; PTAP TSG101 blk: 1%; KB-3-1 cytotox: inconclusive

Results for O=C(C[C@@H]1C/C=C/CC[C@H](Cc2ccc(F)cc2)C(=O)OC[C@@H](Cc2ccccc2)NC1=O)N[C@H](CO)Cc1ccccc1 ?
SW480 rerep: inconclusive; KB-V1 cytotox: inactive; MCF10A rerep: 7.3µM*; PINK1 expr mod: 12%; PTAP TSG101 blk: -1%; KB-3-1 cytotox: inconclusive

How did O=C(Nc1ccc2ccccc2c1)Nc1nnc(-c2ccccc2)s1 do in these assays?
KB-V1 cytotox: inactive; KB-3-1 cytotox: inactive
